The record followed here is PubChem BioAssay (EPA / NIEHS).

Inconclusive results are not listed. The source made the active and inactive calls. The calls were made as follows, unless noted: active = hit-call score of the fitted dose curve at least 0.9, where 1 is the maximum; inactive = score below 0.9.

Assay [1] is described as follows: CCTE_Harrill_HTTr_Viability_PRF_DMEM_24hr: (Pilot) CCTE's 24-hour Cell Viability Assessment for the High-Throughput Transcriptomics (HTTr) Platform, in MCF-7 cells cultured in phenol red-free DMEM + 10% charcoal-stripped fetal bovine serum, Harrill Lab (AID 2283980). An outline of the steps:
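MCF-7 cells in phenol red-free DMEM with 10% charcoal-stripped FBS, eight-point dilution series, 24 h exposure. Membrane integrity by propidium iodide exclusion with high content imaging; bidirectional fit vs DMSO.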

Assay [2] is described as follows: CCTE_Harrill_HTTr_Apoptosis_DMEM_6hr: (Pilot) CCTE's 6-hour Apoptosis Assessment for the High-Throughput Transcriptomics (HTTr) Platform, in MCF-7 cells cultured in DMEM + 10% fetal bovine serum, Harrill Lab (AID 2283981). Summed up: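 Caspase-3/7 activation read by high content imaging with CellEvent Caspase 3/7 Green in MCF-7 cells (DMEM + 10% FBS), 6 h after dosing; eight-point dilution series. Bidirectional fitting relative to DMSO baseline.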

A short description of assay [3]: CCTE_Harrill_HTTr_Apoptosis_DMEM_12hr: (Pilot) CCTE's 12-hour Apoptosis Assessment for the High-Throughput Transcriptomics (HTTr) Platform, in MCF-7 cells cultured in DMEM + 10% fetal bovine serum, Harrill Lab (AID 2283982). Summed up:
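MCF-7 cells in DMEM + 10% FBS, exposed 12 h to an eight-point dilution series; caspase-3/7 activation imaged with CellEvent Green. Bidirectional fit versus DMSO.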

Assay [4] can be described thus: CCTE_Harrill_HTTr_Apoptosis_DMEM_24hr: (Pilot) CCTE's 24-hour Apoptosis Assessment for the High-Throughput Transcriptomics (HTTr) Platform, in MCF-7 cells cultured in DMEM + 10% fetal bovine serum, Harrill Lab (AID 2283983). Summed up:
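MCF-7 cells in DMEM + 10% FBS, eight-point dilution series, 24 h exposure. Caspase-3/7 activation imaged by high-content imaging with CellEvent Caspase 3/7 Green. Bidirectional curve fitting against DMSO baseline.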

Assay [5] in a line: CCTE_Harrill_HTTr_Apoptosis_PRF_DMEM_6hr: (Pilot) CCTE's 6-hour Apoptosis Assessment for the High-Throughput Transcriptomics (HTTr) Platform, in MCF-7 cells cultured phenol red-free DMEM + 10% charcoal-stripped fetal bovine serum, Harrill Lab (AID 2283984). An outline of the steps:
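MCF-7 cells in phenol red-free DMEM + 10% charcoal-stripped FBS, eight-point dilution series, 6 h exposure. Caspase-3/7 activation imaged by high-content imaging with CellEvent Caspase 3/7 Green; bidirectional fit versus DMSO baseline.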

Assay [6] in a line: CCTE_Harrill_HTTr_Apoptosis_PRF_DMEM_12hr: (Pilot) CCTE's 12-hour Apoptosis Assessment for the High-Throughput Transcriptomics (HTTr) Platform, in MCF-7 cells cultured in phenol red-free DMEM + 10% charcoal-stripped fetal bovine serum, Harrill Lab (AID 2283985). Summed up: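 MCF-7 cells in phenol red-free DMEM with 10% charcoal-stripped FBS, eight-point dilution series, 12 h exposure. Caspase-3/7 activation imaged by high content imaging with CellEvent Green reagent; bidirectional fit vs DMSO.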

Assay [7] is described as follows: CCTE_Harrill_HTTr_Apoptosis_PRF_DMEM_24hr: (Pilot) CCTE's 24-hour Apoptosis Assessment for the High-Throughput Transcriptomics (HTTr) Platform, in MCF-7 cells cultured in phenol red-free DMEM + 10% charcoal-stripped fetal bovine serum, Harrill Lab (AID 2283986). An outline of the steps:
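MCF-7 cells in phenol red-free DMEM with 10% charcoal-stripped FBS, exposed 24 h across an eight-point dilution series. Caspase-3/7 activation imaged with CellEvent Green by high content imaging; bidirectional fitting against DMSO.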

A short description of assay [8]: CCTE_Harrill_HTTr_Viability_MCF7: CCTE's 6-hour Cell Viability Assessment for the High-Throughput Transcriptomics (HTTr) Platform, in MCF-7 cells cultured in DMEM + 10% fetal bovine serum, Harrill Lab (AID 2284010). Summed up: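 Membrane integrity was scored by high-content imaging of propidium iodide dye exclusion after a 6 h exposure across an eight-point dilution series. Data were fitted bidirectionally relative to DMSO as negative control and baseline.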

Assay [9] can be described thus: CCTE_Harrill_HTTr_CellCount_MCF7: CCTE's Cell Proliferation Assessment for the High-Throughput Transcriptomics (HTTr) Platform, Harrill Lab (AID 2284012; active = hit-call score of the fitted dose curve at least 0.9, where 1 is the maximum;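 also: cells exposed to compound for six hours; intended direction is loss of nuclei count meaning fewer cells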). An outline of the steps: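 MCF-7 cells were exposed for 6 h to an eight-point dilution series; Hoechst-labeled nuclei were counted by high content imaging. Curves were fitted bidirectionally against DMSO as negative control and baseline, with signal loss indicating reduced cell count.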

Assay [10] has as its target Nucleoli Translocation, AR (gene 367) (UniProt P10275). Nature of the assay: UPITT_HCI_U2OS_AR_TIF2_Nucleoli_Antagonist: University of Pittsburgh U2OS Androgen Receptor-Transcriptional Intermediary Factor 2 (AR-TIF2) Antagonism High Content Imaging Assay for Nucleoli Translocation (AID 2283997; active = hit-call score of the fitted dose curve at least 0.9, where 1 is the maximum). Summed up: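 U2OS cells expressing RFP-tagged human AR and GFP-tagged TIF2 were imaged by high-content fluorescence microscopy for red AR signal in the nucleolar region. Compounds were screened at 20 uM final (0.2% DMSO), with activity fitted relative to DHT as baseline.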

Assay [11] has the same target. Nature of the assay: UPITT_HCI_U2OS_AR_TIF2_Nucleoli_Agonist: University of Pittsburgh U2OS Androgen Receptor-Transcriptional Intermediary Factor 2 (AR-TIF2) Agonism High Content Imaging Assay for Nucleoli Translocation (AID 2283998; active = hit-call score of the fitted dose curve at least 0.9, where 1 is the maximum). An outline of the steps:
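Readout is red (AR-RFP) fluorescence localized to nucleoli, measured by high-content imaging and analysed for increase relative to DMSO. Compound series spanned 0.195 to 50 uM final in 0.5% DMSO.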

The target in assay [12] is Ratio of Nucleoli Translocation and Cytoplasm, AR (gene 367) (UniProt P10275). Nature of the assay: UPITT_HCI_U2OS_AR_TIF2_Nucleoli_Cytoplasm_Ratio_Antagonist: University of Pittsburgh U2OS Androgen Receptor-Transcriptional Intermediary Factor 2 (AR-TIF2) Antagonism High Content Imaging Assay for Ratio of Nucleoli Translocation and Cytoplasm (AID 2283999; active = hit-call score of the fitted dose curve at least 0.9, where 1 is the maximum;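 also: antagonists lower the DHT-driven ratio of nucleolar to cytoplasmic red signal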). Summed up: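 U2OS cells expressing RFP-tagged human AR and GFP-tagged TIF2; compounds tested at 20 uM final (0.2% DMSO) in primary screen, 0.195–50 uM (0.5% DMSO) for concentration response. Readout: nucleolar-to-cytoplasmic red fluorescence ratio by high-content imaging, fitted relative to DHT.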
Ratio of Nucleoli Translocation and Cytoplasm, AR (gene 367), sequence (P10275 whole entry, looked up): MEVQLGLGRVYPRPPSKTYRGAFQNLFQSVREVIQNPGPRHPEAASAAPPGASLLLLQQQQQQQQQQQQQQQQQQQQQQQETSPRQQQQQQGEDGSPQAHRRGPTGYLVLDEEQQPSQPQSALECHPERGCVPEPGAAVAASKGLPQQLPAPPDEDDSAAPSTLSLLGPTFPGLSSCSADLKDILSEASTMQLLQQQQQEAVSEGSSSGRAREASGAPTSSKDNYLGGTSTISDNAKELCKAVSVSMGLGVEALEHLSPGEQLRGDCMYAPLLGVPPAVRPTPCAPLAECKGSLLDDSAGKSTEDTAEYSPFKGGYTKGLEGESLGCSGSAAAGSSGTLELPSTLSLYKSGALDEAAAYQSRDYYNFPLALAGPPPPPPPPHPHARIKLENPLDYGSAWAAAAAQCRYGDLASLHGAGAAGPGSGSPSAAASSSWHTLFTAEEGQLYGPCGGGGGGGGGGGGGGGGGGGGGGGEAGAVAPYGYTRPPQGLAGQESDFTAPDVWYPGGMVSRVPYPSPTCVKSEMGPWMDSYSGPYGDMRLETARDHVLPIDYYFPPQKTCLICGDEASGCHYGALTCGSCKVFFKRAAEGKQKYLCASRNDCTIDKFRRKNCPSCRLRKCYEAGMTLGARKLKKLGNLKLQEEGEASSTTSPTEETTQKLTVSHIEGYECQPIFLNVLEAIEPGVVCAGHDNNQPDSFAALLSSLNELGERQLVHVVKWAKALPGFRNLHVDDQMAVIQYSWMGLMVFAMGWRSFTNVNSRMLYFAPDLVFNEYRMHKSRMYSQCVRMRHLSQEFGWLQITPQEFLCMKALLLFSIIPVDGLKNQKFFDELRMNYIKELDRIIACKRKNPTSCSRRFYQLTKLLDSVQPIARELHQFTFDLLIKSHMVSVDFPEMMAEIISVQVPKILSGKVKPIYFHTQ

Assay [13] is described as follows: CCTE_Harrill_HTTr_Apoptosis_MCF7: CCTE's 6-hour Apoptosis Assessment for the High-Throughput Transcriptomics (HTTr) Platform, in MCF-7 cells cultured in DMEM + 10% fetal bovine serum, Harrill Lab (AID 2284011). An outline of the steps:
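MCF-7 (DMEM + 10% FBS), 384-well; 8-pt dilution series, 6 h chemical exposure; caspase-3/7 activation via CellEvent Caspase 3/7 Green, HCI; bidirectional fit vs DMSO.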

A further assay deals with DIO1 (gene 1733). Nature of the assay: CCTE_GLTED_hDIO1: CCTE's human Deiodinase 1 (DIO1) Inhibition Assay, Great Lakes Toxicology and Ecology Division (GLTED) Lab (AID 2283987; active = hit-call score of the fitted dose curve at least 0.9, where 1 is the maximum;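 also: isolated human DIO1 enzyme in a cell-free setup rather than cells; enzyme activity read as free iodide liberated from substrate via Sandell-Kolthoff colorimetry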). Summed up:
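Inhibition of human deiodinase 1 is scored as reduced iodide liberation after a 3 h enzyme–chemical incubation, detected colorimetrically by the Sandell-Kolthoff reaction against DMSO controls.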

The nature of assay [14]: CCTE_Simmons_MITO_basal_resp_rate: CCTE's HepG2 Seahorse XF Respirometric Screening Assay at Basal Respiratory State, Simmons Lab (AID 2284001). The following applies: actives raise or lower the signal. An outline of the steps: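 HepG2 cells were given test chemicals at 7 concentrations, 125 nM to 100 uM final, and oxygen consumption rate was read every 6 min (3 min mix, 3 min measure) over 72 min. Basal-phase OCR was fitted bidirectionally against DMSO.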

Assay [15] in a line: CCTE_Simmons_MITO_max_resp_rate: CCTE's HepG2 Seahorse XF Respirometric Screening Assay at Maximal Respiratory State [uncoupled], Simmons Lab (AID 2284002). The following applies: actives raise or lower the signal. Summed up:
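Read-out is oxygen consumption rate at maximal respiration, taken after FCCP uncoupling of compound-treated HepG2 cells. Seven final concentrations from 125 nM to 100 uM were tested, each in three biological replicates.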

Assay [16] can be described thus: CCTE_Simmons_MITO_inhib_resp_rate: CCTE's HepG2 Seahorse XF Respirometric Screening Assay at Inhibited Respiratory State [full ETC block], Simmons Lab (AID 2284006). The following applies: actives raise or lower the signal. An outline of the steps: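 HepG2 cells on Seahorse XF96; oxygen consumption measured after test compound, then FCCP, then rotenone/antimycin A injections over 72 min. Test chemicals at 7 concentrations, 125 nM–100 uM final. OCR fitted bidirectionally versus DMSO.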

Assay [17] is described as follows: CCTE_Shafer_MEA_acute_spike_number: CCTE's Neural Acute Assay for Total Number of Spikes, Shafer Lab (AID 2284008).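 As to AC50: curve fitted for decrease in spike count so AC50 reflects inhibitors.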 Summed up: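 Read-out is the total spike count over 40 min, expressed as percent change from each well's own pre-treatment baseline and fitted in the loss direction against DMSO. Rat cortical neurons were exposed at 0.03-40 uM on DIV 13 or 15.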

Assay [18] is described as follows: CCTE_Shafer_MEA_acute_firing_rate_mean: CCTE's Neural Acute Assay for Mean Firing Rate, Shafer Lab (AID 2284009).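 Also: analyzed for loss of signal so actives lower firing rate relative to DMSO.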 An outline of the steps: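 Read-out: well-mean spike rate (spikes/recording length/electrodes), % change from 40 min pre-dose baseline to 40 min with compound. Rat cortical cultures, DIV 13 or 15, 37 C; 0.03-40 uM; DMSO as negative control.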
Assay [19] addresses Ratio of Nucleoli Translocation and Cytoplasm, AR (gene 367) (UniProt P10275). Nature of the assay: UPITT_HCI_U2OS_AR_TIF2_Nucleoli_Cytoplasm_Ratio_Agonist: University of Pittsburgh U2OS Androgen Receptor-Transcriptional Intermediary Factor 2 (AR-TIF2) Agonism High Content Imaging Assay for Ratio of Nucleoli Translocation and Cytoplasm (AID 2284000; active = hit-call score of the fitted dose curve at least 0.9, where 1 is the maximum;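 also: hits raise the red nucleolar to cytoplasm ratio above vehicle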). An outline of the steps:
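U2OS cells expressing RFP-tagged human AR and GFP-tagged TIF2 were imaged by high-content fluorescence microscopy. The endpoint is the ratio of nucleolar to cytoplasmic red fluorescence, fitted for gain of signal relative to DMSO. Concentration-response spanned 0.195 to 50 uM final (0.5% DMSO).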

Nucleoli Translocation, AR (gene 367), sequence (P10275 whole entry, looked up): as above

For orientation: AC50 means the concentration giving half of the maximal activity seen. On to `C[C@@H]1C[C@@H]([C@H](O)CC2CC(=O)NC(=O)C2)C(=O)[C@@H](C)C1`, for which, in assay [1], the AC50 was 9.42 µM (active). Moreover, the result in [2], in assay [3], in assay [4], in assay [5], in [6] and in assay [7] was inactive. Moreover, the result in [8] and in assay [9] was inactive.

On to `COP(=O)(OC)OC`, for which the call in [10], in [11], in assay [12], in assay [8], in [13] and in assay [9] was inactive.

With `CC(C)(C)CC(C)(C)c1ccc(O)cc1`, the AC50 was 90.7 µM (active) with DIO1 (gene 1733); 27.6 µM (active) in assay [14]; 27.7 µM (active) in assay [15]; 6.06 µM (active) in assay [17]; 6.07 µM (active) in [18]. The outcome in [12], in assay [16], in [8], in assay [13] and in assay [9] was inactive.

Take `CCC(C)(C)c1ccc(O)c(C(C)(C)CC)c1`: the AC50 in the assay with DIO1 (gene 1733) was 46.1 µM (active); in assay [14], 38 µM (active); in assay [15] it was 78.2 µM (active); in assay [17], 4.73 µM (active); in [18] it was 4.69 µM (active); in [8], 42.1 µM (active). For the same compound, the compound was classed as inactive in assay [16] and in [9].

Turning to `ClC1(Cl)C2(Cl)C3(Cl)C4(Cl)C(Cl)(Cl)C5(Cl)C3(Cl)C1(Cl)C5(Cl)C24Cl` (configuration not stated), the compound was classed as inactive in assay [10], in assay [17], in assay [18], in assay [8], in assay [13] and in [9].

As to `Cl/C=C\C[N+]12CN3CN(CN(C3)C1)C2`, the concentration at half-maximal activity (AC50) in [10] and in [12] was 50 µM (active) throughout. In addition, the outcome in assay [11] and in assay [19] was inactive.

Turning to `CCC(=O)C(CC(C)N(C)C)(c1ccccc1)c1ccccc1` (configuration not stated), the result in [10], in [11], in assay [12], in [19], in [8] and in assay [9] was inactive. Also, the AC50 in assay [17] was 0.0569 µM (active); in assay [18], 0.052 µM (active).

Take `CC12CC1(C)C(=O)N(c1cc(Cl)cc(Cl)c1)C2=O` (configuration not stated): the concentration at half-maximal activity (AC50) in [10] is 0.134 µM (active). Further, the outcome in assay [11], in assay [12], in assay [19], in [8], in assay [13] and in [9] was inactive.

In the case of `C[C@]12CCC(=O)C[C@@H]1CC[C@@H]1[C@@H]2CC[C@]2(C)[C@@H](O)CC[C@@H]12`, the result in [14], in [15], in assay [16], in assay [8] and in [13] was inactive. For the same compound, the half-maximal activity concentration (AC50) in assay [17] and in assay [18] was 20 µM (active) each time.

With `Clc1ccc(COC(Cn2ccnc2)c2ccc(Cl)cc2Cl)cc1` (configuration not stated), the values for the concentration at half-maximal activity (AC50) in [10], in [11] and in assay [19] were 10.1 µM (active), 50 µM (active) and 74.4 µM (active), respectively. Moreover, the outcome in [12], in assay [8] and in [9] was inactive.

Turning to `O=C1C2(Cl)C3(Cl)C4(Cl)C(Cl)(Cl)C5(Cl)C3(Cl)C1(Cl)C5(Cl)C24Cl` (configuration not stated), the half-maximal activity concentration (AC50) was 13.3 µM (active) in assay [10]; 12.7 µM (active) in assay [11]; 13.7 µM (active) in assay [12]; 13.1 µM (active) in assay [19]; 54 µM (active) in [14]; 35.8 µM (active) in assay [15]. Also, the AC50 in assay [17] and in assay [18] was 1.84 µM (active) each time. The result in assay [16], in [8] and in [9] was inactive.
